Test systems include HCT-15 colon; HT29 colon; SNB-75 CNS; SNB-19 CNS; U251 CNS; PC-3 prostate; SK-MEL-5 melanoma; UACC-62 melanoma; SK-MEL-28 melanoma; SK-MEL-2 melanoma; EKVX NSCLC; SN12C renal; UO-31 renal; TK-10 renal; ACHN renal; CAKI-1 renal; CCRF-CEM leukemia; LOX IMVI melanoma; A498 renal; MOLT-4 leukemia.
Holding throughout (experiment): NCI-60 one-dose screen, 48 h (100 = growth as untreated, 0 = no growth, -100 = all killed)
Holding throughout (details): 10 µM unless noted

Results on 13 compounds are retold here after PubChem BioAssay (NCI).

“And” between values parts separate entries of the source, which are not always exact repeats. Equal entries are not always repeated. About 83,000 compounds went through this panel and 20% of them were active in at least one assay; those are over-represented in the sample as a whole.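 Step 1: grow cells in 96-well plates. Step 2: add test compound at a single concentration. Step 3: incubate 48 h. Step 4: record percent growth.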 A number with no mark means an inactive call. The source made the active and inactive calls. How the source made its calls: active means growth percent below 10; inactive means the rest.

As for `Nc1ncnc2c1ncn2C1OC(CO)C(O)C1O` (stereo not given), the growth in the assay on HCT-15 colon is 109% and 33.5% and 105%; in the assay on HT29 colon, 109% and 35.6% and 98.4%; in the assay with SNB-75 CNS, 99.1% and 50.2% and 91.3%; in the assay on SNB-19 CNS, 106% and 67.8% and 100%; with U251 CNS, 107% and 92.7% and 104%; with PC-3 prostate it was 81.4% and 29.8% and 98.9%. Besides, the growth with SK-MEL-5 melanoma was 107% and 103% and 102%; with UACC-62 melanoma, 110% and 82.7% and 101%; in the assay on SK-MEL-28 melanoma it was 116% and 124% and 125%; with SK-MEL-2 melanoma it was 144% and 67.2% and 121%; in the assay on EKVX NSCLC it was 116% and 88.3% and 105%; with SN12C renal, 103% and 90.3% and 97.5%. The growth in the assay with UO-31 renal is 92.9% and 76.6% and 90.3%; with TK-10 renal, 114% and 106% and 118%; in the assay with ACHN renal, 111% and 84.1% and 98.9%; in the assay on CAKI-1 renal it was 103% and 109% and 94.5%; with CCRF-CEM leukemia, 96.7% and 119% and 105%.

`O=[N+]([O-])c1ccc(N=Nc2ccc(O)cc2O)cc1`: the growth with HCT-15 colon is 36.9%; with HT29 colon, 75.7%; in the assay with SNB-75 CNS, 70.3%; with SNB-19 CNS it was 53.7%; with U251 CNS, 38.4%; in the assay with PC-3 prostate, 32.1%. For the same compound, the growth with SK-MEL-5 melanoma was 43.3%; in the assay on UACC-62 melanoma it was 36.4%; with LOX IMVI melanoma it was 51.8%; with SK-MEL-28 melanoma it was 44.2%; in the assay on SK-MEL-2 melanoma, 43.1%; in the assay on EKVX NSCLC it was 58.8%. The growth with SN12C renal is 67.2%; with UO-31 renal it was 58.5%; in the assay with TK-10 renal it was 77.9%; in the assay on ACHN renal, 55.5%; in the assay on CAKI-1 renal, 56%; in the assay with A498 renal, 13.8%. The growth in the assay on CCRF-CEM leukemia was 33.2%.

Take `C/C=C1\SC(=S)NC1=O`: the growth is 98.9% in the assay with HCT-15 colon; 108% with HT29 colon; 88.5% in the assay with SNB-75 CNS; 102% in the assay on SNB-19 CNS; 96.2% in the assay on U251 CNS; 95.1% in the assay with PC-3 prostate. The growth was 99.8% in the assay with SK-MEL-5 melanoma; 97.8% in the assay with UACC-62 melanoma; 107% in the assay with SK-MEL-28 melanoma; 111% in the assay on SK-MEL-2 melanoma; 95.1% with EKVX NSCLC; 91.6% with UO-31 renal. Besides, the growth in the assay with TK-10 renal is 98.4%; in the assay with ACHN renal it was 106%; in the assay on CAKI-1 renal it was 99.3%; in the assay on A498 renal, 108%.

As to `C1=C(c2ccccc2)C(c2ccc(OCCN3CCCCC3)cc2)Oc2ccccc21` (stereo not given), the growth in the assay on HCT-15 colon was 23.2%; in the assay on HT29 colon, 1.98% (active); in the assay with SNB-75 CNS, 56.5%; with SNB-19 CNS it was 53.7%; in the assay on U251 CNS, 38.2%; with UACC-62 melanoma, -41% (active). The growth in the assay with LOX IMVI melanoma is -76.9% (active); with SK-MEL-2 melanoma, 77.3%; in the assay with EKVX NSCLC, 69.1%; in the assay on SN12C renal, 55.3%; in the assay with UO-31 renal, 56.7%; in the assay on TK-10 renal, 74.9%. The growth with ACHN renal was 71.5%; in the assay with CAKI-1 renal, 30%; in the assay on A498 renal, 94%; with CCRF-CEM leukemia it was 37.5%.

As to `O=C1c2ccccc2C(=O)N1c1ccccc1`, the growth is 105% in the assay with HCT-15 colon; 104% in the assay with HT29 colon; 89.2% in the assay on SNB-75 CNS; 93.1% in the assay with U251 CNS; 101% in the assay with PC-3 prostate; 105% in the assay on SK-MEL-5 melanoma. For the same compound, the growth in the assay on UACC-62 melanoma was 92%; in the assay on SK-MEL-28 melanoma it was 115%; in the assay with SK-MEL-2 melanoma, 128%; in the assay on EKVX NSCLC, 93%; in the assay on SN12C renal, 97.2%; in the assay on UO-31 renal, 89.1%. The growth is 117% in the assay with TK-10 renal; 99.5% with ACHN renal; 81.3% in the assay with CAKI-1 renal; 109% in the assay on A498 renal; 114% in the assay on CCRF-CEM leukemia; 103% with MOLT-4 leukemia.

Take `Oc1c(Br)c(Br)c(O)c(Br)c1Br`: the growth in the assay with HCT-15 colon is 11%; in the assay on HT29 colon, 129%; with SNB-75 CNS, 120%; in the assay on U251 CNS, 114%; in the assay on PC-3 prostate, 105%; in the assay with SK-MEL-5 melanoma it was 102%. Moreover, the growth in the assay with UACC-62 melanoma is 93.3%; in the assay on SK-MEL-28 melanoma it was 92.8%; in the assay on SK-MEL-2 melanoma, 104%; in the assay with EKVX NSCLC, 112%; in the assay with UO-31 renal it was -80.4% (active); with TK-10 renal it was 42.6%. Also, the growth in the assay on ACHN renal is -33.2% (active); in the assay with CAKI-1 renal, 92.5%; with A498 renal, 127%; in the assay with CCRF-CEM leukemia it was 15.8%; with MOLT-4 leukemia it was 42.6%.

With `Cc1ccc(NS(=O)(=O)c2ccc(C)cc2)cc1`, the growth in the assay with HCT-15 colon is 101% and 104%; in the assay on HT29 colon, 101% and 90.4%; in the assay with SNB-75 CNS, 87.7% and 102%; in the assay with U251 CNS it was 96.9% and 86.6%; with SK-MEL-5 melanoma, 97.8% and 95.3%; in the assay on UACC-62 melanoma, 91% and 99.2%. The growth in the assay with LOX IMVI melanoma was 99.2% and 96%; with SK-MEL-28 melanoma, 116% and 110%; in the assay with SK-MEL-2 melanoma it was 101% and 79.6%; in the assay with EKVX NSCLC, 96.3%; in the assay with SN12C renal it was 105% and 99.8%; in the assay with UO-31 renal, 93% and 79.3%. The growth is 104% and 91.5% in the assay with TK-10 renal; 113% and 96.6% in the assay with ACHN renal; 90.9% and 96% in the assay on CAKI-1 renal; 92.8% and 93.4% with A498 renal; 92.3% and 97.2% in the assay with CCRF-CEM leukemia.

As to `O=C(Nc1ccccc1)Oc1c(Cl)c(Cl)c(Cl)c(Cl)c1Cl`, the growth was 102% and 99.8% in the assay on HCT-15 colon; 104% and 96.6% with HT29 colon; 93.1% and 77.4% with SNB-75 CNS; 99% and 100% with U251 CNS; 95.6% and 93.6% in the assay with PC-3 prostate; 88.8% and 89.5% in the assay with UACC-62 melanoma. Also, the growth in the assay with LOX IMVI melanoma is 99% and 93.1%; with SK-MEL-28 melanoma it was 119% and 101%; with SK-MEL-2 melanoma, 95.6% and 101%; in the assay on EKVX NSCLC, 97.7% and 87.2%; with SN12C renal it was 99.4% and 92.7%; in the assay on UO-31 renal it was 73.9% and 83.2%. Besides, the growth in the assay with TK-10 renal is 100%; in the assay with ACHN renal it was 99.1% and 93.6%; in the assay on CAKI-1 renal, 93.1% and 89.7%; with A498 renal, 95.9% and 76.8%; in the assay on CCRF-CEM leukemia it was 93.6% and 101%; with MOLT-4 leukemia, 90.8% and 96.1%.

In the case of `c1ccc2c(c1)Nc1cc3ccccc3cc1N2`, the growth in the assay with HCT-15 colon is 17.5%; in the assay on HT29 colon, 14.7%; in the assay on SNB-75 CNS, 32.6%; with U251 CNS, 43%; with PC-3 prostate, 24.9%; in the assay on SK-MEL-5 melanoma, -75.7% (active). The growth was 52.9% with UACC-62 melanoma; 11.3% in the assay on LOX IMVI melanoma; 83.3% with SK-MEL-28 melanoma; 84% in the assay on SK-MEL-2 melanoma; 56.4% with EKVX NSCLC; 54.6% in the assay on SN12C renal. Also, the growth with UO-31 renal is 17.6%; with TK-10 renal, 93.3%; in the assay with ACHN renal, 27%; in the assay with CAKI-1 renal it was 38%; in the assay with A498 renal it was 81.9%; in the assay on CCRF-CEM leukemia, 26.5%. In addition, in the assay with MOLT-4 leukemia, the growth is 20.9%.

In the case of `NC(=O)/C=C/C(=O)c1c(Cl)cccc1Cl`, the growth was -61.2% (active) in the assay on HCT-15 colon; -39.6% (active) in the assay on HT29 colon; -99.5% (active) in the assay with SNB-75 CNS; -59.1% (active) in the assay on U251 CNS; -96% (active) with PC-3 prostate; -94.5% (active) with SK-MEL-5 melanoma. Also, the growth with UACC-62 melanoma is -71.1% (active); in the assay with SK-MEL-28 melanoma, -99.1% (active); in the assay with SK-MEL-2 melanoma, -67.4% (active); in the assay on EKVX NSCLC, -36.4% (active); with SN12C renal it was -90.2% (active); in the assay on UO-31 renal, -86.4% (active). The growth in the assay on TK-10 renal is -83.7% (active); with ACHN renal it was -76.3% (active); in the assay with CAKI-1 renal it was -86.9% (active); in the assay with A498 renal it was -58.4% (active); with CCRF-CEM leukemia, -33.9% (active); with MOLT-4 leukemia, -26.3% (active).

Take `COc1cc(/C=C(/C)C[N+](=O)[O-])ccc1O`: the growth was 46.1% in the assay with HCT-15 colon; 101% in the assay with HT29 colon; 78.4% in the assay on SNB-75 CNS; 97.8% with SNB-19 CNS; 92% with U251 CNS; 93.8% in the assay with PC-3 prostate. The growth with UACC-62 melanoma is 83.6%; with SK-MEL-28 melanoma it was 54.3%; with SK-MEL-2 melanoma, 96.9%; in the assay on EKVX NSCLC, 109%; in the assay with SN12C renal it was 86.3%; with UO-31 renal, 73.3%. Also, the growth is 87.4% in the assay on TK-10 renal; 95.9% in the assay with ACHN renal; 84.3% in the assay on CAKI-1 renal; 56.9% in the assay on CCRF-CEM leukemia; 80.6% in the assay with MOLT-4 leukemia.

For the compound `Nc1nc(N)c2c(ccc3c2ccn3Cc2cccc([N+](=O)[O-])c2)n1`, the growth was -84.6% (active) in the assay on HCT-15 colon; -60% (active) in the assay on HT29 colon; -89.8% (active) with SNB-75 CNS; -87.9% (active) in the assay on U251 CNS; -54.1% (active) in the assay on PC-3 prostate; -98% (active) in the assay with SK-MEL-5 melanoma. Besides, the growth in the assay with UACC-62 melanoma is -94.8% (active); in the assay on SK-MEL-28 melanoma, -97.1% (active); in the assay on SK-MEL-2 melanoma it was -92% (active); in the assay on EKVX NSCLC, -93.8% (active); with SN12C renal it was -83.6% (active); with UO-31 renal, -95.5% (active). For the same compound, the growth was -92.4% (active) with TK-10 renal; -97% (active) with ACHN renal; -96.1% (active) with CAKI-1 renal; 24% with CCRF-CEM leukemia; 46.2% in the assay with MOLT-4 leukemia.

`O=C1OCc2cccc3cccc1c23`: the growth was 94.6% in the assay with HCT-15 colon; 105% with HT29 colon; 85.2% in the assay with SNB-75 CNS; 104% in the assay with SNB-19 CNS; 106% in the assay on U251 CNS; 89.5% in the assay on PC-3 prostate. Further, the growth in the assay with UACC-62 melanoma was 95.5%; in the assay with SK-MEL-28 melanoma it was 107%; in the assay with SK-MEL-2 melanoma, 123%; with EKVX NSCLC it was 88.2%; in the assay on UO-31 renal, 77%; with TK-10 renal, 101%. The growth in the assay on ACHN renal is 95.7%; with CAKI-1 renal, 102%; with CCRF-CEM leukemia, 94.5%; with MOLT-4 leukemia it was 92.6%.
